# Bioassay records (PubChem)
# Marburg entry – qHTS for Inhibitors of binding or entry into cells for Marburg Virus | 18,000 compounds, 6.5% hits | Marburg virus pseudotype entry/binding inhibition, cell-based | Potency, µM (doses to about 49.2 µM), for inactives: at the highest dose activity change, negative = inhibition, actives largely listed as inhibitors
# Lassa entry – qHTS for Inhibitors of binding or entry into cells for Lassa Virus | Lassa virus pseudotyped entry inhibition, cell-based qHTS | Potency, µM (doses to about 49.2 µM), for inactives: at the top dose activity change, negative = inhibition, actives largely listed as inhibitors | 18,000 compounds, 4.1% hits | AID 720533, 2013
# An asterisk follows results filed as active; ? = inconclusive; . = no result shown; ! = repeats disagree; [ ] = another dose, or the depositor's remark. This is a sample that favours compounds with a hit; in the whole collection about 8% have one here. The call rests on the fitted dose curve; tested in HEK293 cells. On the % scale 0 is the no-effect control and ±100 the full control effect; potency means the concentration at half of the fitted maximal effect.
SMILES,Marburg entry,Lassa entry
C[C@H]1CC[C@H]2C(=O)O[C@H](COc3ccc(C(C)(C)C)cc3)CN2[C@H]1c1ccc(Br)cc1,-12%[8.59 µM],.
COc1ccc(CN2CCCC(c3nc(C)ncc3-c3ccc(F)cc3)C2)c(OC)c1OC (configuration not stated),-15%,-9%
CCN(CC)CCOc1ccc2c(c1)C(=O)c1cc(OCCN(CC)CC)ccc1-2,6.3µM*,?
CC(C)(C)c1ccc(O[C@@H]2[C@H](O)CO[C@H]2C=CC#Cc2ccccc2)cc1,-16%[8.59 µM],7%[8.59 µM]
CCNC(=O)[C@@H]1CCCN1C(=O)[C@H](CCCN=C(N)N)NC(=O)[C@H](CC(C)C)NC(=O)[C@@H](Cc1c[nH]c2ccccc12)NC(=O)[C@H](Cc1ccc(O)cc1)NC(=O)[C@H](CO)NC(=O)[C@H](Cc1c[nH]c2ccccc12)NC(=O)[C@H](Cc1cnc[nH]1)NC(=O)[C@@H]1CCC(=O)N1,?,3.2µM*
Cn1c2ccccc2c2c3c(c4c5ccccc5n(CCC#N)c4c21)CNC3=O,?,11µM*
Cc1cc2c(c(=O)o1)[C@H]1O[C@](c3ccsc3)(Cc3ccccc31)O2,10%[8.59 µM],1%[8.59 µM]
COC(=O)C1=C(C(=O)OC)[C@@H]2Nc3ccccc3[C@@]23C[C@@H](C(=O)OC)N(C(=O)Nc2ccccc2F)C3=N1,-9%[8.59 µM],-14%[8.59 µM]
Oc1cccc[c]1[Hg][Cl],?,1µM*
C[C@@H](Cc1ccccc1)NCCC(c1ccccc1)c1ccccc1,7.9µM*,?
C=CC[C@@H]1C=C[C@H](ON=C(C)CCN2CCCc3nc(C)c(C)cc32)[C@H](CO)O1,23%[8.59 µM],4%[8.59 µM]
COC(=O)N1C2CC(=O)O[C@H]3c4cc5c(cc4[C@]1(C)[C@@]3(Br)c1ccccc12)OCO5,8%[8.59 µM],13%[8.59 µM]
Clc1ccccc1-c1nccc(-n2ccnc2)n1,-7%,0%
COc1cc(/C=C/C(=O)O)ccc1O,8%,-12%
CCN1C(N(C)CCOC)=NC(c2cccc(F)c2)C(C(=O)OC)=C1C (configuration not stated),-24%[8.59 µM],.
COc1ccc(NC(=O)c2ccc(-c3ccc(-c4noc(C)n4)cc3C)cc2)cc1N1CCN(C)CC1,6.3µM*,16µM*
CCN1C(=O)NC(CCc2ccccc2)C(C(C)=O)=C1C (configuration not stated),-9%[8.59 µM],-12%[8.59 µM]
O=C(NCC1Cc2cc(F)cc(-c3cnccn3)c2O1)c1cccc(-c2ccccc2F)c1 (configuration not stated),-11%,?
COc1ccc(O[C@H]2C=C[C@@H](c3ccccc3)O[C@H]2COC(=O)CCC(C)=NO[C@H](C)c2cn([C@H](CO)Cc3ccccc3)nn2)cc1,-9%[8.59 µM],-11%[8.59 µM]
C=C1CC[C@H](O)CC1=C/C=C1\CCC[C@]2(C)[C@@H]([C@H](C)CC[C@@H](O)C(C)(C)O)CC[C@@H]12,2%,16µM*
Fc1ccc(-c2nn3ncccc3c2-c2ccnc(Nc3ccc4c(c3)OCCO4)n2)cc1,0.89µM*,?
Cc1noc(C)c1-c1nc(N2CCNCC2)c2ccccc2n1,?,5%
OCCN1CCN(CC/C=C2/c3ccccc3Sc3ccc(C(F)(F)F)cc32)CC1,5.6µM*,13µM*
O=S1(=O)CC(N2CCN(CCO)CC2)CN1CCc1ccccc1 (configuration not stated),24%,-11%
Cn1cc(C=C2C(=O)Nc3cccnc32)c2ccccc21,10%,-23%
SMILES,Marburg entry,Lassa entry
C=CC[C@@](C(C)=O)(C(=O)OC)[C@@H](NC(=O)OC)c1ccccc1,-3%[8.59 µM],-15%[8.59 µM]
CC(=O)OC1CC2C(C)(C)C(O)CC[C@@]2(C)C2CC[C@@]3(C)C(c4ccoc4)OC(=O)C4O[C@@]43[C@]12C (some centres not stated),13µM*,?
C/C1=C2N=C(/C=C3N=C(/C(C)=C4\[N-][C@@](C)([C@@H]5N=C1[C@](C)(CCC(=O)NCC(C)OP(=O)(O)O[C@H]1[C@@H](O)[C@@H](n6cnc7cc(C)c(C)cc76)O[C@@H]1CO)[C@H]5CC(N)=O)[C@@](C)(CC(N)=O)[C@@H]4CCC(N)=O)[C@@](C)(CC(N)=O)[C@@H]\3CCC(N)=O)C(C)(C)[C@@H]/2CCC(N)=O.CC(=O)O.[Co] (some centres not stated),2.8µM*,3.2µM*
FC(F)(F)c1cccc(-c2nn3ncccc3c2-c2ccnc(Nc3ccc4c(c3)OCCO4)n2)c1,4µM*,.
CCn1c(=O)[nH]c2ccccc21,8%,-2%
CC1OC(O[C@@H]2C(O)CC(O[C@@H]3C(O)C[C@@H](OC4CC[C@]5(C)[C@H](CC[C@H]6[C@@H]5CC[C@]5(C)C(C7=CC(=O)OC7)C(O)C[C@@]65O)C4)OC3C)OC2C)CC(O)C1O (some centres not stated),0.63µM*,5µM*
COC(=O)C1=C(C(=O)OC)[C@@H]2N(Cc3ccccc3)c3ccccc3[C@@]23CCC(=O)N(CCc2ccccn2)C3=N1,?,-23%[8.59 µM]
